Measurements published in ChEMBL document CHEMBL3988442, “University of Dundee, Small-Polar-MMV Screening Library” (2021).
The whole screen tested about 38,000 compounds, of which about 1,200 (3.2%) showed an effect of 50% or more. The median lay at about -58%. The list comes from a sample in which strong results are over-represented; it also holds similar structures and randomly drawn compounds.

The compounds below were run on Plasmodium falciparum (assay: Calibr Malaria Delayed Death Assay SOP). Conditions: concentration 4.99e-06 (unit not given; other assays of the set use mol/L).
Format: functional, organism-based
Parameters: scale not given: in the data most compounds retested in dose-response had high values

Compound	Percent Effect [%]
Clc1ccc(N2CCC(C3CCN(Cc4cccnc4)CC3)C2)nc1 (configuration not stated)	9.118
CNC(=O)[C@H]1C[C@@H]2CN(C(=O)c3cccnc3)C[C@@H]2N1S(C)(=O)=O.O=C(O)C(F)(F)F	-51.87
Cc1cccnc1CNC(=O)N(CCCO)C1CCc2ccccc21 (configuration not stated)	-23.18
COc1ccc(-c2csc3c2c(N)nc(=O)n3CCCN(C)C)cc1	54.04
CC(Cn1cccn1)NCCCc1nc(-c2cccs2)no1 (configuration not stated)	66.81
CC(C)c1nccc(C2(c3ccccc3Cl)CCNCC2)n1	83.06
COCCn1cnnc1CCNc1cc(C)nc2ccnn12	-117.5
O=c1ccc(-c2cccs2)nn1CN1CCc2ccccc2C1	-135
Cc1ccc(F)c(S(=O)(=O)NCCc2nnc[nH]2)c1	-33.36
Oc1ccccc1CN1CCCCCC1c1cccs1 (configuration not stated)	-50.57
Oc1ccc2oc3c(c2c1CN1CCOCC1)CCCC3	15.46
O=C1CCCN1CCC1CCN(C2CCC3(CCNCC3)CC2)CC1	-113.8
Cc1ccc(C(=O)Nc2nnc(C(C)C)s2)c(-n2cnnn2)c1C	-117.2
CCC1=N[C@@]2(CC[C@@H]3CN(Cc4ccccc4F)C[C@@H]32)C(=O)N1CC.O=C(O)C(F)(F)F	37.33
COc1ccc(C(C(=O)O)N(C)CCN2CCCC2)cc1F (configuration not stated)	-71.16
O=C(CNC(=O)C1CC1)Nc1c(F)cccc1Oc1ccccc1	-53.44
COC(=O)N1CCCCC1C(=O)N1CCN(c2cccnc2)CC1 (configuration not stated)	-94.01
O=C(CCc1cccs1)Nc1ccnn1C1CCS(=O)(=O)C1 (configuration not stated)	-51.38
CN(C)c1ccc(CNC2(c3ccc(F)cc3)CCOCC2)cc1F	25.79
Cc1nc2c(c(NCC(O)C(F)(F)F)n1)CCNCC2 (configuration not stated)	-130.8
Cc1nc(N2CCCC2)nc2c1CCN(C(=O)N(C)C)CC2	-58.26
CCCSc1nn(CCN(C)C)c2nc3sc(C)c(CC)c3c(=O)n12	46.83
COc1cc(C(=O)N(Cc2ccco2)C2CC2)cc(OC)c1OC	-36.86

Compound	Percent Effect [%]
Cc1ccc(OC2(C(=O)N(C)Cc3ccoc3)CCNCC2)cc1	63.87
Cc1ccncc1NS(=O)(=O)c1ccc(Cl)s1	-120.5
O=C(c1cc(-c2ccn(CC3CC3)n2)n2ccccc12)N1CCCO1	-90.15
Clc1cccc(N2CCC(NCc3cc[nH]n3)C2)c1 (configuration not stated)	-43.41
CCn1ccnc1CNCC(c1ccc(C)s1)N1CCOCC1 (configuration not stated)	52.86
CC(NC(=O)NCC1(c2ccc(Cl)cc2)CC1)c1nncn1C (configuration not stated)	-41.57
CN(C)CCN(Cc1ccc(Cl)cc1)C(=O)c1cnccn1	32.67
NS(=O)(=O)NCc1cc(-c2ccc(C(F)(F)F)cc2)n[nH]1	-60.23
c1cc(CNCc2ccnc(N3CCCC3)c2)c2c(c1)OCO2	-28.94
Cc1nccn1Cc1nnc(C2CCCN(c3ncccc3F)C2)n1C (configuration not stated)	-123.3
CCN1CCN(c2ccc(F)cc2C(C)NCc2cscn2)CC1 (configuration not stated)	80.23
O=C(C1CCOC1)N1CCC2(CCN(Cc3nccs3)C2)CC1 (configuration not stated)	-29.96
CN(Cc1ccco1)C[C@H]1OC[C@@H]2CCN(Cc3ccncc3)C[C@@H]21.O=C(O)C(F)(F)F.O=C(O)C(F)(F)F.O=C(O)C(F)(F)F	-2.031
CCN1Cc2ccccc2CC2(CCN(CC(=O)O)CC2)C1=O.O=C(O)C(F)(F)F	-102.3
Cc1cc(C)n(C2CN(CC(=O)N(C)Cc3cnn(C)c3)C2)n1	-103.6
CCCc1ccc(C(=O)N2CCc3c(nc(C)nc3N(C)C)C2)cc1	-63.88
Cc1ccc(OCCN(C)C2CCOC2=O)cc1 (configuration not stated)	-120.6
COc1ccc(NC(=O)c2nc(C)sc2C)cn1	-37.98
OCCN1CCN(CC(O)c2cc(Cl)ccc2Cl)CC1 (configuration not stated)	-5.982
Cc1ccsc1CN(CCCC(F)(F)F)Cc1ccccn1	-90.49
Cc1cnn(CC2CN(Cc3nc(-c4ccco4)no3)CCO2)c1 (configuration not stated)	-38.17
O=C1CC(c2cccnc2)c2c(sc3c2CCCC3)N1 (configuration not stated)	28.11
COC(=O)CC(NC(=O)c1cc(OC)c2c(c1)OCCO2)c1cccs1 (configuration not stated)	-83.17

Compound	Percent Effect [%]
CCC(CO)NC(=O)NCc1cc(C#N)ccc1F (configuration not stated)	-31.58
Cc1ccc(C2CCCN2CC(=O)N(CCC#N)c2ccccc2)cc1 (configuration not stated)	61.31
CN(C)[C@H]1COC[C@@H]2CN(Cc3ccc4c(c3)OCO4)C[C@@H]21.O=C(O)C(F)(F)F.O=C(O)C(F)(F)F	25.51
COCc1noc(Cn2c(C3CC3)nc3ccccc32)n1	-91.38
CC(C)(C)CC(=O)Nc1cnn(-c2ccccc2S(C)(=O)=O)c1	-5.765
CCOc1ccc(C(=O)n2cccn2)cc1	-77.79
COc1ccc(Cn2c(Cc3c(C)n[nH]c3C)n[nH]c2=O)cc1	-40.64
O=C(c1cnccn1)N1CCC2(CCCN(Cc3ccoc3)C2)C1 (configuration not stated)	-97.37
O=C(CN1CCCC1Cn1cncn1)NCC1(c2ccccc2)CC1 (configuration not stated)	-28.68
Cc1nc(C)c2c(n1)CCN(Cc1nccn1C)CC2.O=C(O)C(F)(F)F	-117.5
CN1C(Cn2cccn2)C[C@@H]2CN(C(=O)c3cccc(C#N)c3)CC[C@@H]21.O=C(O)C(F)(F)F.O=C(O)C(F)(F)F (some centres not stated)	-96.07
Cc1cccc(CN2CC[C@@H]3[C@@H]2CCN3C(=O)c2cc(C)oc2C)n1.O=C(O)C(F)(F)F	-98.87
Cc1ccsc1CN(CCN(C)C)C(=O)c1ccccc1C#N	59.93
O=C(CSc1ccccn1)N1CCC(OCc2cccnc2)CC1	-154
Cc1cc2nc(SCC(=O)N3CCOCC3)n(CC(C)C)c(=O)c2[nH]1	-82.87
CCC(=O)N1CCC2(CC1)C(=O)N(C)CCN2Cc1csc(C)n1.O=C(O)C(F)(F)F	-46.93
CN1CCN(c2ccc(NC(=O)c3ccoc3)c(C(F)(F)F)c2)CC1	-45.74
Cc1cc(N(C)CCN(C)C)n2nc(C)cc2n1	-114.6
COc1ncccc1C1CC(=O)Nc2cc(NS(C)(=O)=O)ccc21 (configuration not stated)	-136.9
CN(C)S(=O)(=O)N1C[C@@H]2COC[C@]2(COc2ccccn2)C1.O=C(O)C(F)(F)F	-16.81
CCN(CC)Cc1ccccc1NC(=O)N(C)Cc1ccc(OC)cc1	39.65
Cc1nc(CC2CCN(C(=O)C(c3ccccc3C)N(C)C)CC2)no1 (configuration not stated)	-27.12
CC(Cn1cccn1)NC(=O)NCc1ccnc(OC2CCCC2)c1 (configuration not stated)	-91.81

Compound	Percent Effect [%]
COCC(=O)N1CCC2(COCc3c(C)nc(N(C)C)nc32)C1 (configuration not stated)	-113.3
COCCN1CCC2(CC1)CC(NCc1ccc(C)s1)c1ccccc12.O=C(O)C(F)(F)F.O=C(O)C(F)(F)F (configuration not stated)	76.07
COCCn1ccnc1CN1CCc2[nH]cnc2C1c1cccc(O)c1 (configuration not stated)	-80.26
CCOC(=O)N[C@H]1C[C@@H](C(=O)NCCc2cccc(Cl)c2)N(C)C1	-112.6
c1ccc(Oc2nccc3occc23)c(CN2CCCCC2)c1	71.51
CN1CCOC(CNCc2cccc(OC(F)(F)F)c2)C1 (configuration not stated)	1.205
CCCC(O)CN1CCC(=O)N(C)Cc2cc(F)ccc21 (configuration not stated)	-57.01
Cc1nc(N(C)C)nc(-c2cccc(-c3ccn(CCCF)n3)c2)c1C	-133.9
COc1ccc(CN2CCCC2)cc1Oc1ccc2c(c1)CC(CN)O2 (configuration not stated)	87.78
COc1ccccc1C1(CNCc2cccc(O)c2)CCOCC1	82.33
Fc1ccc(CN2CCCC(Cn3cncn3)C2)c2ncccc12 (configuration not stated)	-5.261
Cc1ccc(C(=O)Nc2nnc(C3CC3)s2)c(-n2cnnn2)c1C	-130.7
COc1cc(OC)nc(N2CCCC(c3nccn3CCN(C)C)C2)n1 (configuration not stated)	-26.11
NC(=O)c1cnc2n1CCN(C(=O)c1cccc(Cn3cccn3)c1)C2	-26.24
Cc1ccc(S(=O)(=O)N2CCC(S(C)(=O)=O)CC2)cc1C	-5.803
CC(C)=CCN1CCN(Cc2cccc(C)n2)CC1CCO (configuration not stated)	-53.69
COc1cccc(CN2CC(O)CN(C(=O)C(C)(C)C)CC2=O)c1OC (configuration not stated)	-124
CNC(=O)CS(=O)(=O)C1CCN(S(=O)(=O)c2ccccc2Cl)CC1	-120
CN(C)CC(C)(C)CN1CCC(c2ccnc(-c3cccc(O)c3)c2)C1 (configuration not stated)	69.12
FC(F)(F)c1ccnc(N2C[C@H]3CCN(c4cccnc4)C[C@H]3C2)n1.O=C(O)C(F)(F)F	-4.152
Cn1ccnc1-c1cn(CCCc2nnc(N)s2)nn1	-41.76
COc1ncc(C(=O)NCc2ccc(Br)cc2)cn1	-41.11
COc1ccccc1C(C)(C)NCc1ccc(C)o1	77.27
